{"source": "PubChem BioAssay AID1347420", "about": "(Sanford-Burnham Center for Chemical Genomics, 2020)", "note": "Among all 1,300 compounds or so, about 980 (75%) were called active. Not shown: some 4% with an inconclusive outcome. This is one part of the list."}
{"molecular_target": "Sulfhydryl oxidase 1 (Homo sapiens) (UniProt O00391)", "sequence (O00391 whole entry, looked up)": "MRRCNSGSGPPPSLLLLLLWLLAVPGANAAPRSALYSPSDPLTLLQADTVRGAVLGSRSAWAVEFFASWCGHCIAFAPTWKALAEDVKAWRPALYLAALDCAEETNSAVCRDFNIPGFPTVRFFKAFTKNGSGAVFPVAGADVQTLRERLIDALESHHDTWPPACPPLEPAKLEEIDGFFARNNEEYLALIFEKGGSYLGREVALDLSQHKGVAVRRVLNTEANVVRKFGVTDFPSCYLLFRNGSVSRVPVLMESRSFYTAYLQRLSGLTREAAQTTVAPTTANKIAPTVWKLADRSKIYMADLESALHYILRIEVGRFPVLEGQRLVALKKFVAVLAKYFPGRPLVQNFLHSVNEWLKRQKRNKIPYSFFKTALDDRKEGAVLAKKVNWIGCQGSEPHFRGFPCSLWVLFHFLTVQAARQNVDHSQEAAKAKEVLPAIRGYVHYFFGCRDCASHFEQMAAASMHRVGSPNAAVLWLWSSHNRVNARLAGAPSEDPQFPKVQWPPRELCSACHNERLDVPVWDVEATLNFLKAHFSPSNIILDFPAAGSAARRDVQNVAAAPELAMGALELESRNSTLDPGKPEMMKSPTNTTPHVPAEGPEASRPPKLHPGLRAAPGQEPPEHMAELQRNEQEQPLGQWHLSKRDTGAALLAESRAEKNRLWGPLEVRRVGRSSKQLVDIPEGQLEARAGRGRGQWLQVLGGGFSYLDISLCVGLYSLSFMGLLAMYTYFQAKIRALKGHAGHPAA", "assay": "inhibition of human sulfhydryl oxidase QSOX1 – biochemical, HyperBlu H2O2 luminescence, HTS, primary screen (AID 1347420); further: values above 100% were filed as inconclusive", "details": "recombinant QSOX1, HyperBlu H2O2 luminescence, at 12.5 µM, hits give high values; active = any value above zero unless noted"}
{"smiles": "c1ccc2sc(C3(N4CCCCC4)CCCCC3)cc2c1", "inhibition": "-3% (inactive)"}
{"smiles": "NCc1cc(=O)[nH]o1", "inhibition": "10.1% (active)"}
{"smiles": "CC(=O)[C@H]1CC[C@H]2[C@@H]3CC[C@H]4C[C@H](O)CC[C@]4(C)[C@H]3C(=O)C[C@]12C", "inhibition": "5% [setting not given] (active)"}
{"smiles": "c1ccc(CCCN2CCN(CCOC(c3ccccc3)c3ccccc3)CC2)cc1", "inhibition": "-3% (inactive)"}
{"smiles": "O=C(N[C@H]1CN2CCC1CC2)c1ccc(Cl)cc1", "inhibition": "8.6% (active)"}
{"smiles": "CC(N)c1cccc(Cl)c1Cl", "note": "(configuration not stated)", "inhibition": "-1% (inactive)"}
{"smiles": "Oc1ccc2c3c1O[C@H]1c4[nH]c5ccccc5c4C[C@@]4(O)C(C2)N(CC2CC2)CCC314", "note": "(some centres not stated)", "inhibition": "63.8% [setting not given] (active)"}
{"smiles": "NCCc1ccc(O)cc1", "inhibition": "14.4% [setting not given] (active)"}
{"smiles": "CC(=O)[C@H]1CC[C@H]2[C@@H]3CC[C@H]4C[C@](C)(O)CC[C@]4(C)[C@H]3CC[C@]12C", "inhibition": "11.6% [setting not given] (active)"}
{"smiles": "Ic1ccccc1CNC1C2CCN(CC2)C1C(c1ccccc1)c1ccccc1", "note": "(configuration not stated)", "inhibition": "11% (active)"}
{"smiles": "C[C@@H](N)Cc1cnc[nH]1", "inhibition": "21.1% (active)"}
{"smiles": "CC12CCC3C(CCC4=C(O)C(=O)CCC43C)C1CCC2=O", "note": "(configuration not stated)", "inhibition": "1.5% [setting not given] (active)"}
{"smiles": "C=C(C)[C@H]1CN[C@H](C(=O)O)[C@H]1CC(=O)O", "inhibition": "5.8% (active)"}
{"smiles": "CNCCc1ccc(O)c(O)c1", "inhibition": "50.2% (active)"}
{"smiles": "CCCN(CCC)C1CCc2ccc(O)cc2C1", "note": "(configuration not stated)", "inhibition": "28.1% (active)"}
{"smiles": "OCc1cnc[nH]1", "inhibition": "3.5% (active)"}
{"smiles": "Cc1cc([C@@H]2CCCN2C)on1", "inhibition": "9.3% (active)"}
{"smiles": "O=P1(N(CCCl)CCCl)NCCCO1", "note": "(configuration not stated)", "inhibition": "-3.8% (inactive)"}
{"smiles": "CC(=O)[C@H]1CCC2C3CC[C@H]4C[C@H](O)CC[C@]4(C)C3CC[C@@]21C", "note": "(some centres not stated)", "inhibition": "4.6% [setting not given] (active)"}
{"smiles": "C=CCN1CC[C@]23c4c5ccc(O)c4O[C@@H]2/C(=N/N=C2\\CC[C@@]4(O)C6Cc7ccc(O)c8c7[C@@]4(CCN6CC=C)[C@@H]2O8)CC[C@@]3(O)C1C5", "inhibition": "29.2% (active)"}
{"smiles": "COC[C@H]1OC(=O)c2coc3c2[C@@]1(C)C1=C(C3=O)C2CCC(=O)[C@@]2(C)C[C@H]1OC(C)=O", "note": "(some centres not stated)", "inhibition": "49.7% (active)"}
{"smiles": "C[C@H]1C2Cc3ccc(O)cc3C1(C)CCN2CC1CC1", "note": "(some centres not stated)", "inhibition": "26.8% [setting not given] (active)"}
{"smiles": "CNCC(O)c1ccc(O)cc1", "note": "(configuration not stated)", "inhibition": "11.4% [setting not given] (active)"}
{"smiles": "NC(=O)CN1CC(O)CC1=O", "note": "(configuration not stated)", "inhibition": "15.4% [setting not given] (active)"}
{"smiles": "CCN(CCCl)Cc1ccccc1Br", "inhibition": "18% (active)"}
{"smiles": "CCCN(CCC)CCc1ccc(O)c(O)c1", "inhibition": "56.8% (active)"}
{"smiles": "CC(Cc1ccc(O)cc1)NCC(O)c1cc(O)cc(O)c1", "note": "(configuration not stated)", "inhibition": "15% [setting not given] (active)"}
{"smiles": "COc1cc(C(O)CN)ccc1O", "note": "(configuration not stated)", "inhibition": "20.7% (active)"}
{"smiles": "COc1ccc2c(c1OC)C(=O)O[C@H]2[C@@H]1c2cc3c(cc2CCN1C)OCO3", "inhibition": "12.6% (active)"}
{"smiles": "O=c1[nH]oc2c1CCNC2", "inhibition": "8.4% (active)"}
{"smiles": "NCCc1c[nH]c2ccccc12", "inhibition": "1.9% [setting not given] (active)"}
{"smiles": "CCCC(C)(COC(N)=O)COC(=O)NC(C)C", "note": "(configuration not stated)", "inhibition": "-3.5% [setting not given] (inactive)"}
